# What was measured:
# [1] = biological target: Mitogen-activated protein kinase kinase kinase kinase 4 (Homo sapiens) (UniProt O95819); conditions: at 1 µM;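 further: reported figure is an averaged inhibition value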
# [2] = biological target: Dual specificity mitogen-activated protein kinase kinase 1 (Homo sapiens) (UniProt Q02750); conditions: at 0.1 µM
# [3] = biological target: Dual specificity mitogen-activated protein kinase kinase 1 (Homo sapiens) (UniProt Q02750); conditions: at 1 µM
# [4] = biological target: Misshapen-like kinase 1 (Homo sapiens) (UniProt Q8N4C8); conditions: at 0.1 µM
# [5] = biological target: Misshapen-like kinase 1 (Homo sapiens) (UniProt Q8N4C8); conditions: at 1 µM
# [6] = biological target: T1, Serine/threonine-protein kinase 4 (Homo sapiens) (UniProt Q13043); conditions: at 0.1 µM
# T1 sequence (whole entry): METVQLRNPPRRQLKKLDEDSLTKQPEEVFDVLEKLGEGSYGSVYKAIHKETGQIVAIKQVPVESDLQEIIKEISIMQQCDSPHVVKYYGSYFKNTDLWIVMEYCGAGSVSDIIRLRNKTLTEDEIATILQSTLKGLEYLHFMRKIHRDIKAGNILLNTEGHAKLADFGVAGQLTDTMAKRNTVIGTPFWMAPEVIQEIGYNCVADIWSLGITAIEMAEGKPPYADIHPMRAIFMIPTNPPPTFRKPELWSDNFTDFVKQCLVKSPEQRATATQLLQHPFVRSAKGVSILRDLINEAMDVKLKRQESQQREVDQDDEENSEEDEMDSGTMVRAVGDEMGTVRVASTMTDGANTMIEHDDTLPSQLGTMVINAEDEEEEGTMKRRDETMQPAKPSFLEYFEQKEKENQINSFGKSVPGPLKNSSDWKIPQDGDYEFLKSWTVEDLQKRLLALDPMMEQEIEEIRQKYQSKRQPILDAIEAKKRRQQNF
# [7] = biological target: T1, Serine/threonine-protein kinase 4 (Homo sapiens); conditions: at 1 µM
# [8] = biological target: T2, Serine/threonine-protein kinase 3 (Homo sapiens) (UniProt Q13188); conditions: at 0.1 µM
# T2 sequence (whole entry): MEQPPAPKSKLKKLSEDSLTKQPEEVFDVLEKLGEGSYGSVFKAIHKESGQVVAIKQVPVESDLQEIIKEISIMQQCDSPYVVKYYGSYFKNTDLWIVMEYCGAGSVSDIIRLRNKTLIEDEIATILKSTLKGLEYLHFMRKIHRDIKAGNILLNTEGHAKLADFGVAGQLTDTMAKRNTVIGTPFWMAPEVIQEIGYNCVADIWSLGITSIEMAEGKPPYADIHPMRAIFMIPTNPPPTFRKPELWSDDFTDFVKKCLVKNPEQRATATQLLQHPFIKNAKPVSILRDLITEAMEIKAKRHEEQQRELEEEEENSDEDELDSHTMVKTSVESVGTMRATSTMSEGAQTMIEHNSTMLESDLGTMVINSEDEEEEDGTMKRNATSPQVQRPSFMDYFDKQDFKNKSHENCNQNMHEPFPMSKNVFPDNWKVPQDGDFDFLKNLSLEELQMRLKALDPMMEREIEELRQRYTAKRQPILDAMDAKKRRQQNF
# [9] = biological target: T2, Serine/threonine-protein kinase 3 (Homo sapiens); conditions: at 1 µM
# [10] = biological target: Serine/threonine-protein kinase 26 (Homo sapiens) (UniProt Q9P289); conditions: at 0.1 µM
# Chain of Serine/threonine-protein kinase 26 (Homo sapiens) (Q9P289 2-416 limits assumed): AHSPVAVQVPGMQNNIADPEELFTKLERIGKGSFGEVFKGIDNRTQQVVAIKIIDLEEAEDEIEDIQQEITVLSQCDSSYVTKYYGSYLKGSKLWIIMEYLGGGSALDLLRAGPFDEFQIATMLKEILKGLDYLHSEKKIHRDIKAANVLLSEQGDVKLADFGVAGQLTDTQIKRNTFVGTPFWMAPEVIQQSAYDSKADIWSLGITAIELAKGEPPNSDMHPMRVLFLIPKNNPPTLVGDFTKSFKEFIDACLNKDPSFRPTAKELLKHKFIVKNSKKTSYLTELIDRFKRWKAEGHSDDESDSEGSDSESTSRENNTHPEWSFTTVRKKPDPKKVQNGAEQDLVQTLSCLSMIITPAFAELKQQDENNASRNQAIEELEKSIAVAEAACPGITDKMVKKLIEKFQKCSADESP
# Chain of Mitogen-activated protein kinase kinase kinase kinase 4 (Homo sapiens) (O95819 2-1239 limits assumed): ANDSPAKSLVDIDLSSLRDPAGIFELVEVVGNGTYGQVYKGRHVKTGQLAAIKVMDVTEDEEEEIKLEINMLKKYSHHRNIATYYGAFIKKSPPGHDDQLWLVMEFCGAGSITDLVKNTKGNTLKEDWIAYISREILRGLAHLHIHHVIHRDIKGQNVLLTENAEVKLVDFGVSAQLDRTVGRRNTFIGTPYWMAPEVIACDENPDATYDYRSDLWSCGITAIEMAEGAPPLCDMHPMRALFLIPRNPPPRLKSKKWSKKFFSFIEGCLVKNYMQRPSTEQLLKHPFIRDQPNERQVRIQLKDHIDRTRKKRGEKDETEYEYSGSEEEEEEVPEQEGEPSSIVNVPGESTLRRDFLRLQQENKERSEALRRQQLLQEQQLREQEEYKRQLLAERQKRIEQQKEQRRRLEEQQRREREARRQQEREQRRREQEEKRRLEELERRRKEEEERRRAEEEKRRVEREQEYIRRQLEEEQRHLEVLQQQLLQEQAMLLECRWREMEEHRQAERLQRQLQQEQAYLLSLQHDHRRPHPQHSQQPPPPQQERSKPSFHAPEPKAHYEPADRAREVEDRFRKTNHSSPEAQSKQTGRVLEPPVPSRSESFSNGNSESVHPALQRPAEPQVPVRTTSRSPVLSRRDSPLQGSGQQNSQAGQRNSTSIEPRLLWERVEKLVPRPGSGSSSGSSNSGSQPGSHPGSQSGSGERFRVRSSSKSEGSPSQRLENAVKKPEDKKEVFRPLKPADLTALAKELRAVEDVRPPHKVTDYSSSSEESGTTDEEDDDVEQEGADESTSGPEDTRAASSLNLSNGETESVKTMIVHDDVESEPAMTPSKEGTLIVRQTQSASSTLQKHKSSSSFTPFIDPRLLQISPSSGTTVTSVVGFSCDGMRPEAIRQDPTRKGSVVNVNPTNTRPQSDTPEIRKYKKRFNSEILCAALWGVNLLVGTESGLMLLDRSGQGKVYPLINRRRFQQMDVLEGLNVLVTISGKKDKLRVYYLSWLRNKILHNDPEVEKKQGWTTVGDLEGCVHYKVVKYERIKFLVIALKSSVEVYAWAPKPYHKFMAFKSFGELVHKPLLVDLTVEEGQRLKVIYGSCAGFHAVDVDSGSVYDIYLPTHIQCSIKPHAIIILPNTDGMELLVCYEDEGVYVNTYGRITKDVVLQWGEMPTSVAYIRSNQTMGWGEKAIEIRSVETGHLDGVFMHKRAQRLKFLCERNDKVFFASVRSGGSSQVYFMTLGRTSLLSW
# Chain of Misshapen-like kinase 1 (Homo sapiens) (Q8N4C8 whole entry, looked up): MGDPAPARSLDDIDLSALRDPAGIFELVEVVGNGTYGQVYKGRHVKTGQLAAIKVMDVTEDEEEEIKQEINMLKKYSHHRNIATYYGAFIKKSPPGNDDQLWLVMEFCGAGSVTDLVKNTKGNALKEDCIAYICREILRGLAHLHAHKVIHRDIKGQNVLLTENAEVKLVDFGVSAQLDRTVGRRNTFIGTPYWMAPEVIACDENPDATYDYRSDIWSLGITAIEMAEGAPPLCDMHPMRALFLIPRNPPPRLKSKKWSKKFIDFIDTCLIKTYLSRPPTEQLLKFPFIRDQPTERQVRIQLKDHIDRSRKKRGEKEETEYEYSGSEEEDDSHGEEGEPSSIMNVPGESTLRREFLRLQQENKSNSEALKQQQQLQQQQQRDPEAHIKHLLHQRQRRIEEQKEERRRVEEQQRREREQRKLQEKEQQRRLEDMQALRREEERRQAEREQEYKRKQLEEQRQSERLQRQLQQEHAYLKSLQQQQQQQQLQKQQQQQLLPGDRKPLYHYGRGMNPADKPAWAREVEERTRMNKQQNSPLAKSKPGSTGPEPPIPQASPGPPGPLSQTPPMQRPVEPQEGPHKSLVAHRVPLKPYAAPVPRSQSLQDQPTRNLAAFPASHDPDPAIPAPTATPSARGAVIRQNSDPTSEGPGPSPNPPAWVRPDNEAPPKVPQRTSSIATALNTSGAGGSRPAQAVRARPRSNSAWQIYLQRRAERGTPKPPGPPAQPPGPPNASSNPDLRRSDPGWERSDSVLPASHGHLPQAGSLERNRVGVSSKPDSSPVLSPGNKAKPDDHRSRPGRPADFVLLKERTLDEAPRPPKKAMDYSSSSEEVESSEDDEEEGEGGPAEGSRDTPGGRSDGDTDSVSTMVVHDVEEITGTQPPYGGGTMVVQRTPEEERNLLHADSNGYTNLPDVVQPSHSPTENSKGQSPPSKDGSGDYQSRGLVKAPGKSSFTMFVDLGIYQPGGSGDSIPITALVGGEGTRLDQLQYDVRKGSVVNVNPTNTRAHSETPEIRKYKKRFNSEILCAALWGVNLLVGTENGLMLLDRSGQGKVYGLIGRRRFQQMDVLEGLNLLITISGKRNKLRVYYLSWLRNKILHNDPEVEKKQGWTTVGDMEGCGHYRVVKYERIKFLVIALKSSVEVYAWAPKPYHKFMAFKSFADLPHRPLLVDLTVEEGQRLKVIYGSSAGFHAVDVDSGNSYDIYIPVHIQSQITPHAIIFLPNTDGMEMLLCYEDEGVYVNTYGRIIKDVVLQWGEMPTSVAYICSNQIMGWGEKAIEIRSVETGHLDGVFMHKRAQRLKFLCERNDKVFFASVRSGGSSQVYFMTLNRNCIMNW
# Chain of Dual specificity mitogen-activated protein kinase kinase 1 (Homo sapiens) (Q02750 whole entry): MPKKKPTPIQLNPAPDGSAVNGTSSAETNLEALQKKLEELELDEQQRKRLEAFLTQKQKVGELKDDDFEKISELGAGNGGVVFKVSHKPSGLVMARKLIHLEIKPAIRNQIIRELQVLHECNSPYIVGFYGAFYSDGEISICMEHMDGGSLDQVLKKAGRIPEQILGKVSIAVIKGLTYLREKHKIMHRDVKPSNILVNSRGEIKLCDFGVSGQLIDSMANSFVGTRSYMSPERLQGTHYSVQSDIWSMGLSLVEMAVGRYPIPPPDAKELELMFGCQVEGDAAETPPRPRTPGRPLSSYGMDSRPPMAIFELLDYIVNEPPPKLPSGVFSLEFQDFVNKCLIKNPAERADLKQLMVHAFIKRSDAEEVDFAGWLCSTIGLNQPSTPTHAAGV
Structure (SMILES),inhibition [1],inhibition [2],inhibition [3],inhibition [4],inhibition [5],inhibition [6],inhibition [7],inhibition [8],inhibition [9],inhibition [10]
CN1CCC(n2cnc(-c3ccc(F)cc3)c2-c2ccnc(Nc3ccccc3)n2)CC1,41.2%,3.25%,4.26%,8.59%,41.2%,3.25%,6.2%,1.1%,3.6%,0.76%
CCN1CCC(CC(=O)Nc2n[nH]c3nnc(-c4cccc(F)c4F)cc23)CC1,3.87%,2.23%,2.45%,3.67%,4.07%,2.83%,6.13%,3.62%,5.19%,0.66%
CC(=O)NCc1cccc(C#Cc2cncnc2Nc2ccc(OCc3cccc(F)c3)c(Cl)c2)c1,7.74%,1.45%,1.08%,2.48%,8.64%,1.57%,5.79%,0.67%,3.55%,-0.27%
Fc1ccc(-c2cc(-c3c[nH]nc3-c3ccccn3)ccn2)cc1,59.6%,5.25%,3.85%,10.7%,44.4%,4.5%,6.92%,6.43%,7.79%,-0.73%
NS(=O)(=O)c1ccc(Nc2ncc(-c3ccccc3)o2)cc1,58.6%,2.3%,2.12%,8.89%,41.9%,6.4%,10.2%,7.3%,8.38%,-1.93%
COc1ccc(-c2cc(-c3c[nH]nc3-c3ccccn3)ccn2)cc1,80.3%,6.36%,4.25%,24.6%,72.7%,7.65%,10.6%,9.35%,10.1%,-2.95%
COc1cc(Nc2nccc(Nc3ccc4c(C)n[nH]c4c3)n2)cc(OC)c1OC,12.4%,2.25%,4.1%,2.58%,11%,5.05%,7.86%,5.15%,6.19%,1.12%
CN1CCC(n2cnc(-c3ccc(F)cc3)c2-c2ccnc(N)n2)CC1,12%,3.26%,3.41%,4.61%,11%,2.73%,7.85%,3.58%,6.77%,-1.05%
O=C(O[C@H]1CN[C@H](C#Cc2cc3ncnc(Nc4ccc(Cc5ccccc5)cc4)c3s2)C1)N1CCOCC1,-0.81%,1.32%,1.73%,3.34%,1.04%,1.14%,3.13%,3.94%,3.64%,-0.29%
Clc1ccc(-c2nn3ncccc3c2-c2ccnc(Nc3ccccc3)n2)cc1,39.9%,1.32%,2.28%,5.91%,33%,0.77%,0.46%,-0.25%,-0.67%,1.4%
FC(F)(F)c1cccc(-c2nn3ncccc3c2-c2ccnc(Nc3ccc4c(c3)OCCO4)n2)c1,58.1%,2.31%,4.08%,9.69%,55.8%,4.33%,6.24%,5.41%,4.99%,-0.12%
COc1cc(/C=N/Nc2ncnc3[nH]ncc23)ccc1O,38.5%,3.54%,3.75%,6.75%,25.1%,6.37%,19.5%,5.9%,15.1%,-1.06%
NC(=O)c1sc(-n2cnc3ccc(C(F)(F)F)cc32)cc1OCc1ccccc1Br,10.4%,4.95%,5.45%,4.02%,11%,2.27%,3.83%,3.43%,4.74%,-0.65%
N#Cc1c(NC(=O)CN2CCOCC2)sc2c1CCCC2,8.62%,6.12%,5.95%,6.83%,6.87%,5.59%,8.28%,4.7%,8.26%,-1.62%
CCOc1ccc2c(-c3ccnc(Nc4cccc(C(F)(F)F)c4)n3)cnn2n1,4.83%,2.29%,0.44%,3.9%,7.19%,3.72%,3.98%,5.61%,6.48%,0.02%
CCn1cc(-c2ccnc3[nH]ccc23)c(-c2cccc(NC(=O)Nc3ccc(OCc4ccccc4)cc3)c2)n1,27.8%,0.08%,1.59%,3%,30.9%,1.36%,1.63%,2.37%,2.77%,0.67%
COc1ccc2[nH]c3c4[nH]c5ccc(OC)cc5c4c4c(c3c2c1)C(=O)NC4=O,88.4%,4.86%,7.06%,81.3%,84.8%,13%,42%,14.2%,42.4%,4.27%
Fc1ccc(-c2nn3ncccc3c2-c2ccnc(Nc3ccc4c(c3)OCCO4)n2)cc1,73.2%,5.8%,11.7%,16.4%,65.2%,3.27%,5.1%,3.68%,3.21%,-0.01%
COc1ccc(CNC(=O)c2ccc(-c3cc(-c4nnc(C)o4)ccc3C)cc2)cc1,16.3%,3.35%,0.16%,3.36%,12.7%,7.99%,14.7%,6.56%,13.6%,3.07%
CCn1c(-c2nonc2N)nc2c(C#CC(C)(C)O)ncc(OC3CCNCC3)c21,6.21%,1.98%,3.44%,4.48%,5.83%,1.6%,4.54%,3.55%,6.04%,0.64%
Fc1ccc(-c2nn3ccccc3c2-c2ccncc2)cc1,38.3%,1.23%,2.3%,4.74%,22.3%,0.01%,0.15%,0.09%,0.63%,-1.27%
c1cc(-c2cnn3nc(N4CCOCC4)ccc23)nc(NC2CC2)n1,20.9%,4.84%,9.33%,4.94%,13.9%,7.25%,10.3%,8.19%,8.11%,-0.92%
COc1cc(N2CCN(C(C)C)CC2)ccc1Nc1nc(Nc2ccc(F)cc2C(N)=O)c2cc[nH]c2n1,68.1%,2.21%,15.6%,14.2%,55%,5.27%,25.2%,4.27%,10.3%,0.23%
CS(=O)(=O)CCNCc1coc(-c2ccc3ncnc(Nc4ccc(OCc5ccccc5)cc4)c3c2)c1,7.26%,2.33%,3.36%,5.08%,4.66%,2.75%,3.41%,4.25%,3.71%,-2.22%
CNC(=O)c1cccc(C#Cc2cncnc2Nc2ccc(OCc3cccc(F)c3)c(Cl)c2)c1,5.4%,0.1%,1.05%,-0.5%,5.14%,4.83%,8.84%,5.85%,7.85%,0.31%
CCn1c(-c2nonc2N)nc2cnc(Oc3cccc(NC(=O)c4ccc(N(C)C)cc4)c3)cc21,29.4%,1.11%,2.61%,3.19%,28.2%,-0.06%,1.47%,0.98%,2.32%,-1.48%
Fc1cccc(COc2ccc(Nc3ncnc4sc(-c5ccco5)cc34)cc2Cl)c1,6.92%,5.47%,3.29%,6.46%,7.36%,4.94%,8.32%,6.61%,8.59%,-1.76%
COC(=O)c1sc(-n2cnc3cc(OC)c(OC)cc32)cc1OCc1ccccc1C(F)(F)F,10.1%,5.37%,4.96%,5.47%,11.2%,4.68%,9.69%,5.78%,9.15%,-1.48%
COC(=O)Nc1nc2ccc(S(=O)(=O)c3ccc(NC(=O)Nc4cc(C(F)(F)F)ccc4F)cc3)cc2[nH]1,6.09%,2.83%,2.72%,5.17%,8.15%,3.71%,4.43%,4%,3.06%,0.89%

# — ChEMBL document CHEMBL1961873, “Compounds: GSK PKIS; Assays: Nanosyn kinase panel” (2012)
